About 800 (1.6%) of roughly 50,000 compounds showed an effect of 50% or more. For the sample, strong results were picked, then their nearest neighbours and some compounds at random.

In the assay the target is Bcl-2-like protein 10 (Homo sapiens) (UniProt Q9HD36). The assay is described as follows: Phenotype converters, Bcl-B/TR3 peptide binding displacement, primary biochemical FP (AID 1240).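 Note: 0% = Bcl-B with tracer peptide and DMSO and 100% = tracer peptide lacking Bcl-B.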 Particulars: GST-Bcl-B / FITC-TR3 peptide fluorescence polarization; stronger effect = higher value; compound at 3.75 mg/L.
Chain of Bcl-2-like protein 10 (Homo sapiens) (Q9HD36 whole entry, looked up): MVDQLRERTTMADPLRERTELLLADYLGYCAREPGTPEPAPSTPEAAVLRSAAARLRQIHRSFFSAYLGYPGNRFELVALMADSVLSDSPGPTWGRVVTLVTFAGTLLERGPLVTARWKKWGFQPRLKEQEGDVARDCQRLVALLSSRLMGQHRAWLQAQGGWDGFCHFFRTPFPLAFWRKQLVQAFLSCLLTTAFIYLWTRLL
Regarding `CCOc1cc(/C=C2\SC(=S)N(CC(=O)OC)C2=O)ccc1O`, the displacement turned out to be 122%. The figure for `COc1ccc(C2=N/C(=C/c3ccccc3OC)C(=O)N2c2ccccc2)cc1` is 6.4%; for `Cc1cc(C)c(C(=O)/C(=C/c2ccc(I)cc2)c2ccccc2)c(=O)[nH]1` it is -1.1%; for `CCCCCOC(=O)C1=C(C)NC(=O)NC1c1ccc(Br)cc1` (configuration not stated) it is 8.5%. To `O=c1c2c(nc3cc(-c4cccc(F)c4)[nH]n13)CCS2` belongs 9.2%; to `COc1ccc(C2/C(=C(\O)c3ccc(Cl)cc3)C(=O)C(=O)N2c2cccnc2)c(OC)c1` (configuration not stated), -7.1%; to `O=C(/C=C/c1ccccc1)Nc1ccc(-c2nc3ccccc3o2)c(O)c1`, 127%. To `CCOC(=O)c1nc2ccccc2[nH]c1=O` belongs 14.3%; to `C=CCN1C(=O)/C(=C\c2ccc(C(=O)OC)cc2)C(C(=O)OC)=C1C`, -14.5%; to `CC(C)(C)c1ccc(C2/C(=C(\O)c3ccc(F)cc3)C(=O)C(=O)N2c2nncs2)cc1` (configuration not stated), 11.3%. On to `O=C(Nc1ccc(Cl)c(Cl)c1)c1cc2ccccc2o1`, for which the displacement is 2.9%. To `COc1cccc(C(=O)Nc2ccc3oc(-c4ccc(F)cc4Cl)nc3c2)c1` belongs 17.1%. The figure for `COc1cc(/C=C2\SC(N)=NC2=O)cc(Br)c1OC` is -25.9%; for `CCSc1nnc2n(-c3ccc(OC)cc3)c(=O)c3c4c(sc3n12)CCCC4` it is 119%; for `Nc1c(Cc2ccccc2)ccc2c1C(=O)c1ccccc1C2=O` it is 10.3%. For `COc1ccc(NC(=O)C2=C(C)NC(=O)NC2c2cccc(OC)c2)cc1` (configuration not stated), the displacement worked out at -15.9%. To `C#CCOC(=O)/C(=C/c1ccc(F)cc1)NC(C)=O` belongs -8.4%.

Turning to `CC(=O)c1cc(F)c(N2CCN(C(=O)c3ccccc3Br)CC2)cc1C`, the displacement was -5.4%. `COC(=O)c1ccc(/C=c2\sc3nc(-c4ccc(C)cc4)nn3c2=O)cc1`: the displacement was 10.7%.

Take `CC(C)(C)c1ccc(-c2nn(CNc3cccc(Cl)c3)c(=S)o2)cc1`: the displacement was 14%. The figure for `COc1ccc(NC(=O)CN(c2ccccc2Cl)S(C)(=O)=O)cc1OC` is 3.6%; for `N#Cc1c(-c2ccc(O)cc2)c(C#N)c2nc3ccccc3n2c1N` it is 12.5%; for `COc1ccccc1OCCn1cc(C=C2C(=O)N(C)C(=O)N(C)C2=O)c2ccccc21` it is 3.5%.

Turning to `COc1ccc(N(CC(=O)NC(C)c2ccccc2)S(=O)(=O)c2ccccc2)cc1` (configuration not stated), the displacement was 5.7%.

As for `CC(=O)OC1CC(C)(C)N([O])C(C)(C)C1`, the displacement turned out to be 5.8%.

For `Cc1cccc(C(C)C)c1NC(=O)COc1ccc(Cl)cc1Cl`, the displacement stood at 13.3%. With `CS(=O)(=O)N(CC(=O)O)c1ccc(F)cc1`, the displacement was 6.7%.

`CC(C)(C)C1CCc2c(sc(NC(=O)c3ccccc3)c2C(N)=O)C1` (configuration not stated): the displacement is 37%. For `COc1ccccc1OCCn1cc(/C=C2/SC(=S)N(Cc3ccccc3)C2=O)c2ccccc21`, the displacement stood at 112%.

For the molecule `O=c1oc(/C=C\c2ccccc2)nc2ccc(Br)cc12`, the displacement is 10.7%. To `CC(=O)NC1=NC(=O)/C(=C\c2cccs2)S1` belongs 109%; to `CCCCCCOc1ccc(N2C(=O)CC(NCc3ccc(OC)cc3)C2=O)cc1` (configuration not stated), 4.5%; to `COc1ccc(/C=c2\sc3nnc(-c4ccc(C)cc4)n3c2=O)c(OC)c1`, 73.8%. The figure for `CCOP(=O)(OCC)/C(=C(\NC(=O)c1ccccc1)C(=O)Nc1ccccc1C(F)(F)F)c1ccccc1` is 12.2%; for `CN1CCN(C(=O)c2cnn3c(C(F)(F)F)cc(-c4ccco4)nc23)CC1` it is 6.4%; for `CC(=O)NCCN=Cc1c(O)[nH]c2ccccc12` it is 14%. To `Cc1cc(/C=C2\SC(=S)NC2=O)c(C)n1-c1cccc([N+](=O)[O-])c1` belongs 7.1%. On to `Cc1ccc(C(=O)Nc2ccccc2C(=O)NC(Cc2c[nH]c3ccccc23)C(=O)O)cc1` (configuration not stated), for which the displacement stood at 7.1%. To `Cc1ccc(-c2[nH]n3c(=O)c4c(nc3c2C)CCS4)cc1` belongs -0.6%; to `O=C1C2ON(c3ccccc3)C(c3ccccc3)C2C(=O)N1Cc1ccccc1` (configuration not stated), 5.9%; to `Clc1ccc(N2CCN(N=Cc3c(Cl)cccc3Cl)CC2)cc1`, 8.5%. `CCOc1cc(C(=O)Nc2ccc3c(c2)OCCO3)cc(OCC)c1OCC`: the displacement is -7.7%. To `CCN1C(=O)c2cccc3c(NC(=O)c4ccc(Oc5ccccc5)cc4)ccc1c23` belongs -14.2%; to `CC(=O)NC1=NC(=O)/C(=C\c2ccccc2F)S1`, 107%.

For the molecule `N/C(=N\OC(=O)c1cccc(F)c1)c1ccccc1`, the displacement came out at -7.1%. For `O=c1c2c(nc3cc(-c4cccs4)[nH]n13)CCC2`, the displacement was 5.7%. For `O=C(CC(c1ccccc1)c1ccccc1)Nc1ccccc1Br`, the displacement was -11.6%. To `O=C(CN1C(=O)c2ccccc2C1=O)Nc1nc(-c2ccccc2)cs1` belongs -6.7%; to `COc1ccc(-c2cc(C(F)(F)F)n3nc(C(=O)NCCN4CCOCC4)c(Cl)c3n2)cc1`, -10.2%; to `COc1sc(SC)cc1/C=N/NC(=O)C(NC(=O)c1ccccc1)c1n[nH]c(=O)c2ccccc12` (configuration not stated), -7.7%.

Take `COc1ccc(/C=C2/SC(=S)NC2=O)cc1OCc1ccc(Cl)cc1`: the displacement was 4.2%. On to `O=C1/C(=C/c2ccc(-c3ccccc3[N+](=O)[O-])o2)SC(=S)N1c1cccc(Cl)c1`, for which the displacement worked out at 73.5%. As for `Cc1ccc2nsnc2c1NC(=O)c1ccc(Br)o1`, the displacement was found to be 15.6%. Regarding `O=c1nc(/C=C/c2ccc(-c3ccc([N+](=O)[O-])cc3Cl)o2)cc(C(F)(F)F)[nH]1`, the displacement was 11.9%. To `O=C(COc1ccccc1[N+](=O)[O-])Nc1ccc(-c2nc3ccccc3o2)cc1` belongs -1.3%. To `O=C1C2=C(Nc3ccccc3SC2c2ccc([N+](=O)[O-])cc2)c2ccccc21` (configuration not stated) belongs -6%; to `O=C(Nc1ccc2oc(-c3ccncc3)nc2c1)c1ccncc1`, 28.9%. `Cc1cc(/C=C2\C(=O)NC(=O)N(c3ccc4c(c3)OCO4)C2=O)c(C)n1-c1cccnc1`: the displacement came to 136%. To `CCOC(=O)c1c(NC(=O)c2ccc(Cl)cc2Cl)sc(C)c1C` belongs 6.1%. On to `C=CCN1C(=O)/C(=C\c2ccco2)C(C(=O)OC)=C1C`, for which the displacement is 65.4%. Consider `COC(=O)c1ccccc1-c1ccc(/C=C2/SC(=S)N(CC(=O)O)C2=O)o1`, for which the displacement turned out to be 5.3%. Take `O=c1[nH]c(=O)n(-c2ccccc2F)c(O)c1C=Nc1ccc(Cl)cc1`: the displacement is -1.4%. To `CCOc1cc(C2CC(=O)NC(C)=C2C(=O)OC)cc(Br)c1OC` (configuration not stated) belongs 10.6%.

With `CN(C)c1ccc(/C=N/NC(=O)Cn2c3ccccc3c(=O)c3ccccc32)cc1[N+](=O)[O-]`, the displacement was found to be 2.3%.

Turning to `COC(=O)C1=C(C)N(Cc2ccccc2)C(=O)/C1=C\c1cccc([N+](=O)[O-])c1`, the displacement was 2.4%. In the case of `CC(=O)N1N=C2CC(C)(C)OCC2C1c1ccccc1` (configuration not stated), the displacement was 12%. To `Cc1cccc(C(=O)O/N=C(\N)c2ccncc2)c1` belongs 8.5%; to `NS(=O)(=O)c1ccc(N/C=C/C(=O)c2ccc(Cl)c(Cl)c2)cc1`, 4.8%; to `O=C1c2ccccc2-c2onc3ccc(N4CCCCC4)c1c23`, 145%. The figure for `COc1ccc(-n2nc3ccc(NC(=O)COc4ccccc4Cl)cc3n2)cc1` is 19.9%. In the case of `CC(=O)n1cc(/C=C2\N=C(c3ccc(C(C)(C)C)cc3)OC2=O)c2ccccc21`, the displacement was determined as 72.1%. Take `COc1cc(/C=C2/C(=O)NC(=O)N(c3ccc(C)cc3)C2=O)ccc1OCCOc1ccc([N+](=O)[O-])cc1`: the displacement was found to be 10.8%. To `COc1ccc(C(=O)c2c(N)c(C#N)c(C)n2-c2ccccc2)cc1` belongs 9.3%; to `CSc1nnc2c(n1)OC(C(=O)c1ccccc1)Nc1ccccc1-2` (configuration not stated), 13.5%. The figure for `C=CCOc1ccccc1/C=C1\N=C(c2ccc(C)cc2)OC1=O` is -2.1%. To `COc1ccc(C2CC(=O)C3=C(C2)Nc2ccccc2NC3c2cccc3ccccc23)cc1OC` (configuration not stated) belongs 1.8%; to `COc1cc(OC)c(NC(=O)c2ccccc2C)cc1Cl`, -12%; to `COc1ccc(/C=C/C(=O)NC(=S)Nc2ccc(I)cc2)cc1`, 14.3%.

Regarding `CC(=O)NC1=NC(=O)/C(=C\c2ccc(-c3ccc(C(=O)O)cc3)o2)S1`, the displacement came to -27%. Take `FC(F)(F)c1nc2ccccc2n1CC#CCn1c(C(F)(F)F)nc2ccccc21`: the displacement amounted to -1.1%.

Consider `COc1ccc(N2C(=O)Cn3c2nc2c3c(=O)n(C)c(=O)n2C)cc1`, for which the displacement was found to be 61.6%.

Take `C=CCN1C(=O)/C(=C/c2cc(C)n(-c3ccc(C(=O)OC)cc3)c2C)SC1=S`: the displacement turned out to be 109%. `O=C(Nc1ccccc1Cl)c1cncc(Br)c1`: the displacement is 118%. Consider `COc1cc(/C=C2\SC(=S)N(CC(C)C)C2=O)ccc1O`, for which the displacement amounted to 91.5%. With `CC(=O)SCCC(=O)N1CCn2c3c(c4cc(C)ccc42)CCCC31` (configuration not stated), the displacement is 14.3%. The figure for `O=C(Nc1ccc(-c2nc3ncccc3o2)cc1)c1cccc(OCc2ccccc2)c1` is 110%; for `Cc1cccc(N2CCN(C(=O)Nc3ccc(Cl)c(Cl)c3)CC2)c1C` it is -0.9%; for `O=c1oc(-c2ccccc2Cl)nc2ccc(-c3ccc4nc(-c5ccccc5Cl)oc(=O)c4c3)cc12` it is 11.6%. The figure for `N#C/C(=C/c1ccccc1)C(=O)Nc1ccc(Cl)c(Cl)c1` is 1.5%; for `Cc1cc(OCC(=O)NC(C)c2ccccc2)cc(C)c1Cl` (configuration not stated) it is 1.4%. To `O=C(Nc1ccc(S(=O)(=O)N2CCc3ccccc32)cc1)c1ccc(Cl)cc1` belongs 0.8%; to `COc1cc(/C=C(\C#N)c2ccc([N+](=O)[O-])cc2)c(OC)cc1Br`, 14.7%; to `COc1ccc(C2CC(=O)C3=C(C2)Nc2ccccc2NC3c2cccs2)cc1OC` (configuration not stated), -4.5%. Turning to `O=c1nc(/C=C/c2cc3c(cc2[N+](=O)[O-])OCO3)cc(C(F)(F)F)[nH]1`, the displacement is 30.4%.

For the molecule `Cc1cc(/C=C2\C(=O)NC(=O)N(c3ccc4c(c3)OCO4)C2=O)c(C)n1-c1ccc(F)cc1`, the displacement stood at 8%.

In the case of `O=C(COc1ccc([N+](=O)[O-])cc1)Nc1ccccn1`, the displacement is -10.4%.

As to `COc1cc2nc(-c3ccc(Oc4ccc([N+](=O)[O-])cc4)cc3)oc(=O)c2cc1OC`, the displacement turned out to be 10.6%.

Regarding `COc1cc(C=C2C(=O)c3ccccc3C2=O)ccc1OCc1ccc(F)cc1`, the displacement is 88.7%. To `CCOC(=O)C(C(=O)OCC)=C1Sc2ccccc2N1C` belongs 13.4%. The figure for `N#C/C(=C\c1ccc(-c2ccc3c(c2)COC3=O)o1)C(N)=O` is -10.4%.

Regarding `O=C(Nc1cc(NC(=O)c2ccccc2)cc(C(=O)Nc2nccs2)c1)c1ccccc1`, the displacement was 4.4%. The figure for `Cc1cc(C=C2C(=O)NC(=S)NC2=O)c(C)n1-c1cccc(Cl)c1` is 107%.

Values taken from PubChem BioAssay AID1240 (Sanford-Burnham Center for Chemical Genomics, 2008).
